# Laboratory results from the supplement of paper PMC6378613.
# Compound: Cc1ccc(-c2ccc3c(ccc4sc5c(c43)NC[C@@H](C)NC5=O)n2)cn1
# Test: kinase activity remaining relative to vehicle control; higher = less inhibition
# Experimental: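 In vitro radiometric kinase profiling of the MK2 inhibitor PF-3644022 at 0.1, 1 and 10 µM against a panel of kinases (MRC International Centre for Kinase Profiling, Dundee). Read-out is % kinase activity remaining relative to the vehicle control, mean of n=2.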
# Sequence of UniProt O43353 (O43353 whole entry, looked up): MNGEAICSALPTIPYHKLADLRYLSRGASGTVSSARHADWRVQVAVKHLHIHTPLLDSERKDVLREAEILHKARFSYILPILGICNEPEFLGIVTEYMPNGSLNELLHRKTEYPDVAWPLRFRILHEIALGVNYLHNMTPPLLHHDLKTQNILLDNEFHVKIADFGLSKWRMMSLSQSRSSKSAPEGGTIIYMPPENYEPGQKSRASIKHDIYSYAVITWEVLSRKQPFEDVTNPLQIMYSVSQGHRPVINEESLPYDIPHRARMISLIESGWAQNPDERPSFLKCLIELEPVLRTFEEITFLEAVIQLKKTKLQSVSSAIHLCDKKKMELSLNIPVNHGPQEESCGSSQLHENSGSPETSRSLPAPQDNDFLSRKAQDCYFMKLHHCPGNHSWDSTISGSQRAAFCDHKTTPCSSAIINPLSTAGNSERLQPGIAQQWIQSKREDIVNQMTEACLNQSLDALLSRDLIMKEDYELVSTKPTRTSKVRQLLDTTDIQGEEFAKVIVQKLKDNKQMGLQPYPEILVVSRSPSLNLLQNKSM
# Sequence of UniProt Q96L34 (Q96L34 whole entry, looked up): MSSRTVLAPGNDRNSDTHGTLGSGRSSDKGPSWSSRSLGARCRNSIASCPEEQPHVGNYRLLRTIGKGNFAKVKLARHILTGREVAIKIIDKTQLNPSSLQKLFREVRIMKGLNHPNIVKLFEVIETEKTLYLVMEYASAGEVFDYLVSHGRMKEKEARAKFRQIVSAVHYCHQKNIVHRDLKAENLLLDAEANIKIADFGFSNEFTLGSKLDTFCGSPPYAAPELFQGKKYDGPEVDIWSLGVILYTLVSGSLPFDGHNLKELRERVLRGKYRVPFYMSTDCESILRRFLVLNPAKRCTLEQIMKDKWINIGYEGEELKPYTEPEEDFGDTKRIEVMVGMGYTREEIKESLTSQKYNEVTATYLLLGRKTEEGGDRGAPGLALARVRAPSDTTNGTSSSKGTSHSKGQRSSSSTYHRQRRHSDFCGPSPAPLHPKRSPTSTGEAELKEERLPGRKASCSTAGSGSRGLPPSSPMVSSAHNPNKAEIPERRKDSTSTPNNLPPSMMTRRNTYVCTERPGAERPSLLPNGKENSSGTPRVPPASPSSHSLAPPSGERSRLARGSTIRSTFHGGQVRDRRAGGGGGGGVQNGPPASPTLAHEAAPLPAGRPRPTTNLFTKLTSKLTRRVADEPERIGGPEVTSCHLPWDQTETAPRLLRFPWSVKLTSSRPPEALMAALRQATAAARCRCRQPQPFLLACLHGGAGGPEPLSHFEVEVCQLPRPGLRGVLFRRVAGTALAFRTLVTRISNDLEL
# Sequence of UniProt P28482 (P28482 whole entry, looked up): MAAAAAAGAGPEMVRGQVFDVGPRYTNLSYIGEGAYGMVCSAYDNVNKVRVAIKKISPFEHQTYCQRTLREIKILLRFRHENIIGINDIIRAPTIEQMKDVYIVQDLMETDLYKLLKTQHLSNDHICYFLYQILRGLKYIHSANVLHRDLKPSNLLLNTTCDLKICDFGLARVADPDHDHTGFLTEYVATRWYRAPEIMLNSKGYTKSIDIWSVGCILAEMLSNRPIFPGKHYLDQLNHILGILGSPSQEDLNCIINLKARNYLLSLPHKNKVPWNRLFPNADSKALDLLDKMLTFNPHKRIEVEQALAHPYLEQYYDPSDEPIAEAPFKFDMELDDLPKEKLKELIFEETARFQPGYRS
# Sequence of UniProt Q14680 (Q14680 whole entry, looked up): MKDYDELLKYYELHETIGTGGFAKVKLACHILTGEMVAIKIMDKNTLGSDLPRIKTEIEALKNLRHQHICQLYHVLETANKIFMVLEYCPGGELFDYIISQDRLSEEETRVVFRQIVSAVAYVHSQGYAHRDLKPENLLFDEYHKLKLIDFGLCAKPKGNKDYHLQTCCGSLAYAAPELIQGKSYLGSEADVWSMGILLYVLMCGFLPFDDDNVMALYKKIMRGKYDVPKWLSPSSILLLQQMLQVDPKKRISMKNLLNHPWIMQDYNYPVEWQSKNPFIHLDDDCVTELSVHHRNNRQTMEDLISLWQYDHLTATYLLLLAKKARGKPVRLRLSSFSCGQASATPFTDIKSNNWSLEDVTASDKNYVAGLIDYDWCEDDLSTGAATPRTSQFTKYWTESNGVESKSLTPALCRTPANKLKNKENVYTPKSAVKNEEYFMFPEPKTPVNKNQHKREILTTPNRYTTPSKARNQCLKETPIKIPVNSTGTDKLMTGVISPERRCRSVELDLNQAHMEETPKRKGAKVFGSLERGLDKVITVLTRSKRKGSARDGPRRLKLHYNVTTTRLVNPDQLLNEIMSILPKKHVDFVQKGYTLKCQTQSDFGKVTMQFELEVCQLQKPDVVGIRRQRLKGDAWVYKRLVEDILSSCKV
# Sequence of UniProt Q13882 (Q13882 whole entry, looked up): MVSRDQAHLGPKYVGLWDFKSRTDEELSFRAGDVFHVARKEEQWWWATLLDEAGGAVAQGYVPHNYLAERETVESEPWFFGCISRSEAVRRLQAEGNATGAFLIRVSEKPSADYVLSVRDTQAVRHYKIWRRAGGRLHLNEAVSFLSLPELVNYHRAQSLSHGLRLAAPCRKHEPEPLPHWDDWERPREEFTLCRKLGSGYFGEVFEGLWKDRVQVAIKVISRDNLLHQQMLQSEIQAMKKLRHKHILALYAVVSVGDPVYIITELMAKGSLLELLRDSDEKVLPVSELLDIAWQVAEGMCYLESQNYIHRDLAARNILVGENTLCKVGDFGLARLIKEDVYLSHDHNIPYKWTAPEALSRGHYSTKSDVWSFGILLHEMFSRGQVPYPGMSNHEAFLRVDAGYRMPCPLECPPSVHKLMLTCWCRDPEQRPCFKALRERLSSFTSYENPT
# Sequence of UniProt P27361 (P27361 whole entry, looked up): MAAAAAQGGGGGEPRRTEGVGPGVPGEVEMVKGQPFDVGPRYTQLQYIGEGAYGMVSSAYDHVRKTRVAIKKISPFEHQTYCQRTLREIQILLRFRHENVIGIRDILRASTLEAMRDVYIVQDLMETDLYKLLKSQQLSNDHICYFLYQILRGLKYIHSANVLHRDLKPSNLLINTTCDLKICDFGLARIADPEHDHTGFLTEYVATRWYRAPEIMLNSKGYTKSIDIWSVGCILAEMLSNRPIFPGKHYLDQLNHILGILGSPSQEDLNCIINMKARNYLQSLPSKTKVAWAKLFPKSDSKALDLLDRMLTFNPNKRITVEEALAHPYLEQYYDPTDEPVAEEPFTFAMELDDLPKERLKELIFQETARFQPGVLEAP
# Sequence of UniProt P07947 (P07947 whole entry, looked up): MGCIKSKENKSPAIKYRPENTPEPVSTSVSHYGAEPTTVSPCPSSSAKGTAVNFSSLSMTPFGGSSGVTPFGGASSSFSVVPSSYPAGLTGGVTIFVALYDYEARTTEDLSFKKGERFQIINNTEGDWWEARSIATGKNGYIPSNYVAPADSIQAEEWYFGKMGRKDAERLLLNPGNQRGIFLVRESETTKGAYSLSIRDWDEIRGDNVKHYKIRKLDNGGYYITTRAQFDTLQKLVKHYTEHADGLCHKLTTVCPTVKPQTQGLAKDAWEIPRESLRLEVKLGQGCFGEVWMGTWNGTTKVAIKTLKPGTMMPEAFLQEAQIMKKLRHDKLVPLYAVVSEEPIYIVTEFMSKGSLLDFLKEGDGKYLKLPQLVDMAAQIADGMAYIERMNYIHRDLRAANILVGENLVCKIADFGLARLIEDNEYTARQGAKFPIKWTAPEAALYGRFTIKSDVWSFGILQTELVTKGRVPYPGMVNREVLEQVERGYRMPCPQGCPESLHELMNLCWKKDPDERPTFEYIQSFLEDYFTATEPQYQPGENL
# Sequence of UniProt Q9H422 (Q9H422 whole entry, looked up): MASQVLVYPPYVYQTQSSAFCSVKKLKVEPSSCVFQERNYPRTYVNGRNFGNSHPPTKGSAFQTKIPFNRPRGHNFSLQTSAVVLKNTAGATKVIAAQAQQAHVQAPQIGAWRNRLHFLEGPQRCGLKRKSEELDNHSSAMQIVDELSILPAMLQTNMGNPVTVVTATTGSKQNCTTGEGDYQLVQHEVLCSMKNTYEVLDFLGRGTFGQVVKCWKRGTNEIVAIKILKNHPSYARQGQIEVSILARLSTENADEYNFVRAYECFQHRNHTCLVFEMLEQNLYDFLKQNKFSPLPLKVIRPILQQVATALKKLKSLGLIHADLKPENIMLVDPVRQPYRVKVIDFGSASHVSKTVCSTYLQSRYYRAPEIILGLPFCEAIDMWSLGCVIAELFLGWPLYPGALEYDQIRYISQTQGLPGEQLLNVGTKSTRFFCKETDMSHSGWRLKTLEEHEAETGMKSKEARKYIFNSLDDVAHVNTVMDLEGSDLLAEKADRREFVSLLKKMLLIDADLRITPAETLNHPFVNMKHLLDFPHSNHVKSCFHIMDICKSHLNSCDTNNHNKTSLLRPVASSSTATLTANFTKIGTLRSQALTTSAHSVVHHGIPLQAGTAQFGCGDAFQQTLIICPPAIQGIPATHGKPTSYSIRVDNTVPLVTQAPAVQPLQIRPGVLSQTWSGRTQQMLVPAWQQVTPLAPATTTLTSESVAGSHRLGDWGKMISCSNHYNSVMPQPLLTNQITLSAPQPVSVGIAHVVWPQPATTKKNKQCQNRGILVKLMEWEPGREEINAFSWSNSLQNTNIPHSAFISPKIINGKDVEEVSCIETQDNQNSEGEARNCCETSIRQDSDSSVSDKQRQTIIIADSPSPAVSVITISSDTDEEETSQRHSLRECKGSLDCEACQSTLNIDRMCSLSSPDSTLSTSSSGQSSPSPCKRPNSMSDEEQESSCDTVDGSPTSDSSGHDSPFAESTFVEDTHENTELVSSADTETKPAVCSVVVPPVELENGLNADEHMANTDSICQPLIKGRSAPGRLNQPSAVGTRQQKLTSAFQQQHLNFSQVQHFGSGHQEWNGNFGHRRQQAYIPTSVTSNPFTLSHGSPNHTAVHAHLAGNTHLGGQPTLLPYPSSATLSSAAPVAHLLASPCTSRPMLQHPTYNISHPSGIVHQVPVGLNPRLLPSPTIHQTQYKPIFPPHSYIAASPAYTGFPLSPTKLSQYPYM
Target,kinase activity remaining (inhibitor concentration 0.1 µM) [%],kinase activity remaining (inhibitor concentration 1 µM) [%],kinase activity remaining (inhibitor concentration 10 µM) [%]
RIPK2 (UniProt O43353),93,94,39
MARK4 (UniProt Q96L34),107,87,49
YES1 (UniProt P07947),112,89,55
BRK (UniProt Q13882),121,94,92
RSK2 (UniProt P51812),104,79,50
MELK (UniProt Q14680),123,102,77
MPSK1 (UniProt O75716),117,118,105
HIPK3 (UniProt Q9H422),112,108,96
ERK1 (UniProt P27361),111,108,112
NEK2a (UniProt P51955),108,99,88
MAPKAP-K3,114,62,30
ERK2 (UniProt P28482),102,84,81
AMPK,93,38,9
